Measurements reported in PubChem BioAssay (NCI).
The panel holds about 79,000 compounds, 15% with a hit somewhere; the sample as a whole holds those more often. Active and inactive are the calls of the source. Cut-off read from the data, not from the text of the source: active = growth inhibition above about 70%; inactive = the rest.

Assay: NCI Yeast Anticancer Drug Screen. Data for the rad18 strain (AID 177)
Conditions: S. cerevisiae rad18 mutant growth inhibition, stronger effect = higher value
Experimental: Growth inhibition of yeast strains with defined genetic alterations is measured as a screen for potential anti-cancer activity. Selected strains with alterations in DNA damage repair or cell cycle control were exposed to compounds and growth inhibition was measured relative to vehicle treated controls. The strain used in this assay is rad18

SMILES	growth inhibition (at 1.2 µM)	growth inhibition (at 3.7 µM)	growth inhibition (at 11.0 µM)	growth inhibition (at 33.0 µM)	growth inhibition (at 100.0 µM)
CC1C=CN(N(C)C)C2=C1C(=O)c1cnccc1C2=O (stereo not given)	66% (inactive)	87% (active)	90% (active)	96% (active)	96% (active)
O=C(O)/C=C\C(=O)NNc1ccc(Br)cc1	-2% (inactive)	95% (active)	98% (active)	98% (active)	98% (active)
CN(Cc1cccc2ccccc12)Cc1cccc2ccccc12	9% (inactive)	6% (inactive)	-20% (inactive)	11% (inactive)	6% (inactive)
O=C(CCCN1CCC2(CC1)OC(=O)N(c1ccccc1)C2=O)c1ccccc1	63% (inactive)	70% (active)	78% (active)	80% (active)	77% (active)
Cc1cccc[c]1[Sn]([Cl])([S]/C(C#N)=N/N=C/c1ccc(N(C)C)cc1)[c]1ccccc1C	0% (inactive)	-2% (inactive)	10% (inactive)	61% (inactive)	92% (active)
O=C(O)[C@H]1[C@@H](C2CCCCC2)O[C@@H](C2CCCCC2)O[C@H]1C(F)(F)F	-6% (inactive)	-4% (inactive)	-8% (inactive)	-6% (inactive)	-2% (inactive)
CCN(CC)CCSc1c2ccccc2nc2cc(NCC(=O)Nc3ccccc3-c3ccccc3NC(=O)CNc3ccc4c(SCCN(CC)CC)c5ccccc5nc4c3)ccc12	16% (inactive)	12% (inactive)	11% (inactive)	69% (inactive)	97% (active)
Oc1ccc(Br)cc1C=Nc1cccc(C(F)(F)F)c1	-15% (inactive)	-12% (inactive)	16% (inactive)	83% (active)	97% (active)
